From PubChem
Most compounds without a hit are left out; they make up all but 3.5% or so of the library.
FBW7 act: FBW7 E3 ligase activators, primary screen, biochemical, AlphaScreen, human; AlphaScreen FBW7–phospho-cyclin E peptide binding, activator screen; normalized activity (activation), % at 26.1 µM; 0.13% of 650,000 active; in the data active = normalized activity above about 1.9%;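 note: purified mutant Fbw7 with reduced substrate affinity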
GPR151 activ: activators of human GPR151, primary screen, cell-based, PathHunter beta-arrestin, luminescence; 1% of 650,000 active; PathHunter beta-arrestin GPR151 cells; activation, % at 11.2 µM; AID 1508602, 2020; G-protein coupled receptor 151 (Homo sapiens), Q8TDV0; in the data active = activation above about 4.9%
TEAD-YAP inh: TEAD-YAP interaction inhibition, primary screen, TEAD-YAP interaction inhibitor project, luminescence, HEK-TIYL cells; AID 1259422, 2018; 1.4% of 640,000 active; inhibition, % at 9.12 µM; TEAD-Gal4/YAP UAS-luciferase luminescence; in the data active = inhibition above about 32%
MITF primary: MITF inhibitors, primary screen, biochemical, AlphaScreen, human | 0.91% of 650,000 active | AlphaScreen MITF homodimerization, bead proximity signal | AID 1259374, 2018 | inhibition, % at 2.6 µM | Microphthalmia-associated transcription factor (Homo sapiens), O75030; in the data active = inhibition above about 50%
Target sequence (O75030 whole entry, looked up): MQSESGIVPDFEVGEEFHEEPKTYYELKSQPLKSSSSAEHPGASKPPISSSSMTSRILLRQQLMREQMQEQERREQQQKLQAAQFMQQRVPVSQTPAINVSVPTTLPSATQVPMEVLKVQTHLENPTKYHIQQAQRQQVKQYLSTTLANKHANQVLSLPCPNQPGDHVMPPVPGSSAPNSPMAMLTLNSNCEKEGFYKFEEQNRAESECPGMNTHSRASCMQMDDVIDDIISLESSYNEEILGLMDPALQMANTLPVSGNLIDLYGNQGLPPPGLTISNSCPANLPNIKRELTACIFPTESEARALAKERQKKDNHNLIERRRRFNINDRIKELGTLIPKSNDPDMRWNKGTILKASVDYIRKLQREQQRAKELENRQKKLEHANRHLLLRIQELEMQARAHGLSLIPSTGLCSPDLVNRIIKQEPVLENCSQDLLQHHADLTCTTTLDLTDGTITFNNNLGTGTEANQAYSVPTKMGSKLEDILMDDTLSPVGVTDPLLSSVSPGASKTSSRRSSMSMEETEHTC
MITF inh conf: MITF inhibitors, retest of hits, confirmation, biochemical, AlphaScreen, triplicate | shares compounds with MITF primary | AlphaScreen MITF homodimerization, biotin/His-MITF beads | inhibition, % at 2.6 µM | 16% of 4,700 active;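 active = inhibition above a cutoff derived from the DMSO control wells, cut at about 28% in these data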;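 note: inhibitors lower the bead chemiluminescence by keeping MITF from dimerizing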
AS interf ctr: AlphaScreen optical interference compounds, counter-screen for MITF inhibitor project, biochemical, triplicate. inhibition, % at 2.6 µM. shares compounds with MITF primary. AID 1259376, 2018. 7.6% of 4,700 active. LysRS AlphaScreen counterscreen, signal interference;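 active = inhibition above a cutoff derived from the DMSO control wells, cut at about 30% in these data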
Numbers stand for hits; – = inactive; · = not tested or not shown.

SMILES	FBW7 act	GPR151 activ	TEAD-YAP inh	MITF primary	MITF inh conf	AS interf ctr
Clc1ccccc1-c1ncc2ccccn12	–	–	–	63	–	36
COc1ccc(N2CCN(Cc3cccc(OC)c3OC)CC2)cc1	–	–	–	–	·	·
CC(=O)Nc1ccccc1OS(=O)(=O)c1cc(Br)ccc1Br	–	–	–	–	·	·
COc1cc(NC(=O)Cc2nn(C)c(=O)c3ccccc23)cc(OC)c1OC	–	–	–	–	·	·
O=C1NC(=Nc2ccccc2)SC1Cc1cccc2ccccc12 (configuration not stated)	–	–	–	–	·	·
CCCN1CCN(C(=O)C2CCCN(c3nc4ccc(OCC)cc4s3)C2)CC1 (configuration not stated)	–	–	–	62	–	–
Fc1ccccc1Nc1nc(N2CCOCC2)c2ccccc2n1	–	–	–	–	·	·
COC(=O)c1cc(CNC(=O)c2ccnn2C)cc(NC(=O)c2ccccc2Cl)c1	–	–	–	–	·	·
COc1ccc(OC)c(NC(=O)CN(C)CC(=O)Nc2ccccc2Br)c1	–	–	–	74	–	–
O=C1NC(=O)C(CCCc2ccccc2)(C2CCN(C(=O)Cc3cccc(F)c3)CC2)N1 (configuration not stated)	–	–	–	51	–	–
O=S(=O)(NCc1ccncc1)c1ccc(Cl)c(Cl)c1	–	–	36	–	·	·
CC1(C)CC(=O)C2=C(C1)NC(=O)CC2c1ccc(C(C)(C)C)cc1 (configuration not stated)	–	–	–	70	–	–
Cc1ccc(S(=O)(=O)N2CCN(CC3CC4C=CC3C4)CC2)cc1 (configuration not stated)	–	–	–	68	–	–
COc1cc(CN2CCCC2)c([N+](=O)[O-])cc1OC	–	–	–	–	·	·
C=CCc1ccc(OCCCCCN2CCOCC2)c(OC)c1	–	–	–	59	–	–
Cc1ccc(C)c(C(=O)COC(=O)CN2C(=O)NC3(CC(C)CC(C)(C)C3)C2=O)c1 (configuration not stated)	–	–	–	–	·	·
COc1cc2c(cc1CN1CCN(C(=O)c3cc(OC)c(OC)c(OC)c3)CC1)OCO2	–	–	–	53	–	–
O=[N+]([O-])c1ccccc1CN1CCN(C/C=C/c2ccccc2)CC1	–	–	–	57.7	–	–
COc1cc(CN2CCN(Cc3ccc(Cl)cc3)CC2)cc(OC)c1	–	–	–	84	–	–
NC(=S)N/N=C/c1ccccc1OC(=O)c1cc([N+](=O)[O-])cc([N+](=O)[O-])c1	–	–	–	59	30	53
CC(C)(C)n1ncc2c(=O)n(Cc3ccccc3)cnc21	–	–	–	–	·	·
CCC(=O)N1c2ccccc2NC2=C(C(=O)CC(c3cccc([N+](=O)[O-])c3)C2)C1c1ccc(OC)c(OC)c1 (configuration not stated)	–	–	–	–	·	·
COc1ccc2ccccc2c1/C=C1\SC(=S)NC1=O	–	–	–	–	·	·
CCOC(=O)C1=C(C)N=c2s/c(=C\c3cc(I)c(OC)c(OC)c3)c(=O)n2C1c1ccc(OC)c(OC)c1 (configuration not stated)	–	–	–	–	·	·
COc1nc(NCCN(C(C)C)C(C)C)nc(-c2ccccc2)n1	–	–	–	–	·	·
SMILES	FBW7 act	GPR151 activ	TEAD-YAP inh	MITF primary	MITF inh conf	AS interf ctr
COc1ccc(/C(O)=C2\C(=O)C(=O)N(CCN3CCNCC3)C2c2ccc(Br)cc2)cc1 (configuration not stated)	–	–	–	–	·	·
COc1cccc(CN2CCN(C3CCCCC3)CC2)c1	–	–	–	60	–	–
c1cc2c(cc1Cc1nn[nH]n1)OCO2	–	–	–	66	–	–
CS(=O)(=O)N(CC(=O)Nc1ccc(F)cc1)c1ccc(Oc2ccccc2)cc1	–	–	–	68	–	–
COc1ccccc1-n1nc(C(=O)Nc2ccc(Br)cc2C)c2ccccc2c1=O	–	–	–	–	·	·
COc1ccccc1CN1CCN(C(=O)c2ccccc2)CC1	–	–	–	60	–	–
O=C(COc1ccc(Br)cc1)NCc1nc(-c2ccc(Cl)cc2)no1	–	–	–	56	–	–
